In PubChem BioAssay:
Results filed as inconclusive are left out. Active and inactive are the calls of the source.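 The calls were made as follows, unless noted: active = compounds killing one labelled cell type while sparing the other, by normalised counts and ratio limits, not self-fluorescent; inactive = the rest.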

Legend:
[1] = EMT-state selective cytotoxicity in co-culture – imaging, PC-3E GFP, TEM4-18 mCherry, primary screen (AID 1345086); conditions: PC-3E GFP / TEM4-18 mCherry co-culture, imaging cell counts, at 1 µM; for red/green cell ratio (normalised): actives lie on both sides, counts scaled to control wells, 1 = unselective;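 as to all read-outs here: cells exposed to compound for 72 h before imaging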;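 as to red/green cell ratio (normalised): normalised mesenchymal count divided by normalised epithelial count so high means epithelial killing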
[2] = molecular target: Mitogen-activated protein kinase 7 (Homo sapiens) (UniProt Q13164); assay: Gal4-ERK5 driven luciferase induction – cell-based, HTS, primary screen (AID 1508626;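 active = luciferase signal above three times the same-plate solvent-only control wells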;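 also: luciferase driven by Gal4-ERK5 fusion binding five Gal4 sites before minimal TATA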); conditions: HeLa Gal4-ERK5 transactivation, 18 h, at 5 µM, stronger effect = higher value
[3] = blockers of polyQ-driven CASP3 activation – cell-based (AID 1583); conditions: polyglutamine-induced caspase-3 activation, cell assay; stronger effect = higher value;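 tested at 10 µM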
[4] = yeast 75Q aggregation reduction – 75Q-TubU reporter (AID 1593); conditions: Yeast 75Q polyglutamine aggregation reporter
[5] = test system: Aerobactin synthetase IucA (Klebsiella pneumoniae); assay: inhibition of K. pneumoniae IucA enzyme – biochemical, Tocris library, absorbance (AID 1345561; call rule not given here;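 also: 100% = enzyme without compound and 0% = no enzyme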); conditions: purified IucA enzyme assay, absorbance (OD) read-out; stronger effect = lower value;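 tested at 8 µM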
[6] = viability loss in pontine glioma line – cell-based, SU-DIPG-XVII, MIPE5.0, CellTiter-Glo, qHTS, dose response (AID 1347060; cut-off not given, nearly all actives have AC50 up to about 26 µM;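 also: cells exposed to compound for 48 hours before viability readout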); conditions: CellTiter-Glo ATP luminescence
[7] = viability loss in pontine glioma line – cell-based, SU-DIPG-XIII, MIPE4.0, CellTiter-Glo, qHTS, dose response (AID 1347061; cut-off not given, nearly all actives have AC50 up to about 37 µM;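 also: cells exposed to compound for 48 hours before readout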); conditions: CellTiter-Glo ATP luminescence
[8] = viability loss in pontine glioma line – cell-based, JHH-DIPG-1, MIPE4.0, CellTiter-Glo, qHTS, dose response (AID 1347062; cut-off not given, nearly all actives have AC50 up to about 27 µM;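 also: cells exposed to compound for two days before readout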); conditions: JHH-DIPG-1 viability, CellTiter-Glo ATP luminescence
[9] = viability loss in pontine glioma line – cell-based, SU-DIPG-IV, MIPE4.0, CellTiter-Glo, qHTS, dose response (AID 1347063; cut-off not given, nearly all actives have AC50 up to about 30 µM;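 also: compound exposure lasted 48 hours before the viability readout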); conditions: CellTiter-Glo ATP luminescence
[10] = viability loss in pontine glioma line – cell-based, SU-DIPG-XIII, MIPE5.0, CellTiter-Glo, qHTS, dose response (AID 1347064; cut-off not given, nearly all actives have AC50 up to about 23 µM;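 also: cells exposed to compound for 48 hours before the viability read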); conditions: CellTiter-Glo ATP luminescence
[11] = viability loss in pontine glioma line – cell-based, SU-DIPG-XXV, MIPE5.0, CellTiter-Glo, qHTS, dose response (AID 1347065; cut-off not given, nearly all actives have AC50 up to about 26 µM;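 also: cells exposed to compound for 48 hours before ATP readout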); conditions: CellTiter-Glo ATP luminescence
[12] = growth inhibition of DIPG cells – cell-based, MIPE4.0 library, CellTiter-Glo luminescence, qHTS (AID 1347066; cut-off not given, nearly all actives have AC50 up to about 30 µM;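 also: cells exposed to compound for 48 hours before readout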); conditions: SU-DIPG-VI viability, CellTiter-Glo ATP luminescence
[13] = JHH-DIPG-1 glioma cell viability, MIPE5.0 library, CellTiter-Glo luminescence, qHTS (AID 1347067; cut-off not given, nearly all actives have AC50 up to about 26 µM;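 also: cells exposed to compound for 48 hours before readout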); conditions: JHH-DIPG-1 glioma viability, CellTiter-Glo ATP luminescence
[14] = growth inhibition of DIPG cells – cell-based, MIPE5.0 library, qHTS (AID 1347068; cut-off not given, nearly all actives have IC50 up to about 30 µM;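 also: cells exposed to compound for 48 hours before viability readout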); conditions: SU-DIPG-XXV viability
[15] = viability loss with induced miR-34 in A549 – imaging, A549 dox-inducible miR-34, nuclei and caspase counts, primary screen (AID 1347080;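 active = compounds whose cell count with miR-34 switched on is under 0.7 times the count with it off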); conditions: A549 miR-34 inducible, Hoechst nuclei count, 48 h
[16] = galactose survival enhancers in mitochondrial complex I cybrids – cell-based, galactose medium, ATP luminescence, primary screen (AID 1645843;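 active = z-score of at least 1.8 in each of two replicates, scored against plate mean and spread of sample wells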;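 also: positive z means more ATP and so rescue of galactose-driven cybrid death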); conditions: complex I mutant cybrid cells, 72 h, stronger effect = higher value
[17] = P. berghei load reduction in hepatocytes – cell-based, HepG2, luciferase luminescence, HepG2 viability, primary screen (AID 624349; in the data active = parasite load remaining mostly below about 12%, no sharp cut-off; inactive = mostly above about 10%;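 also: 100% = mean of DMSO negative control wells on the same plate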); conditions: P. berghei liver stage in HepG2, luciferase luminescence, concentration not given here; parasite load remaining: stronger effect = lower value; viability: measured here: HepG2 viability without parasites
[18] = measured here: epithelial PC-3E GFP cell survival
[19] = measured here: mesenchymal TEM4-18 mCherry cell survival

Sequence of Mitogen-activated protein kinase 7 (Homo sapiens) (Q13164 whole entry, looked up, the tested form may be a part): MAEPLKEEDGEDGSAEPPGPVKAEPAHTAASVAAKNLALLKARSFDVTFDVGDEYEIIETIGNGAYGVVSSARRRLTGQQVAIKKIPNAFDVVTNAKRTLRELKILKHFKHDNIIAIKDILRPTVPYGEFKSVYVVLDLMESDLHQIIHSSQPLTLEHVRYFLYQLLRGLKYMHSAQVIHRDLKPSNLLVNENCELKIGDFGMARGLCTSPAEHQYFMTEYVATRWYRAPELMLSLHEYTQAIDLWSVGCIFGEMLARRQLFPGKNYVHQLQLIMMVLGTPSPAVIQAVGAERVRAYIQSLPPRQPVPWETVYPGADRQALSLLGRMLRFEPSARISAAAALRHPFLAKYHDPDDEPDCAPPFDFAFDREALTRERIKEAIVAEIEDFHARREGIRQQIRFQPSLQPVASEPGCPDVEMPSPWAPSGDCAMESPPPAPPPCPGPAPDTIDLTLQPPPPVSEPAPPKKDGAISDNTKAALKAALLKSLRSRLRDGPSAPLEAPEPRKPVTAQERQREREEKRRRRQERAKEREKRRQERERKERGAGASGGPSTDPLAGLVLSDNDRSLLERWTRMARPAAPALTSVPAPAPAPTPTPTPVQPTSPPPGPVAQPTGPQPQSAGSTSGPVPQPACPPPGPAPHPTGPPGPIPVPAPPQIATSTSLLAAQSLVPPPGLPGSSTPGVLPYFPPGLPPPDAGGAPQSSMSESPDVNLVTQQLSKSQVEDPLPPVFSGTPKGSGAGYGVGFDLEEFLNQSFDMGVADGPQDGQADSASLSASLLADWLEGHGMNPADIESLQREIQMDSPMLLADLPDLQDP

SMILES: COc1ccc(-c2coc3c(O)c(O)c(OC)cc3c2=O)cc1
- red/green cell ratio (normalised) [1]: 0.97 (inactive)
- normalised cell number [1, 18]: 1.12
- normalised cell number [1, 19]: 1.09
- luciferase signal [2]: 88 AU (inactive)

SMILES: O=c1cc(-c2ccc(O)cc2)oc2ccc(O)cc12
- red/green cell ratio (normalised) [1]: 1 (inactive)
- normalised cell number [1, 18]: 0.97
- normalised cell number [1, 19]: 0.97
- luciferase signal [2]: 52 AU (inactive)

SMILES: CC(C)CC(NC(=O)CCN)C(=O)O (configuration not stated)
- inhibition [3]: 1.74%
- score [4]: 1.04
- red/green cell ratio (normalised) [1]: 1.07 (inactive)
- normalised cell number [1, 18]: 1.22
- normalised cell number [1, 19]: 1.31

SMILES: CC(C)[C@H](CO)Nc1nc(Nc2cccc(Cl)c2)c2ncn(C(C)C)c2n1
- remaining activity [5]: 115% (inactive)
- AC50 [6]: 14.8 µM (active)
- AC50 [7]: 20.9 µM (active)
- AC50 [8]: 16.6 µM (active)
- AC50 [9]: 14.8 µM (active)
- AC50 [10]: 14.8 µM (active)
- AC50 [11]: 7.42 µM (active)
- AC50 [12]: 20.9 µM (active)
- AC50 [13]: 14.8 µM (active)
- IC50 [14]: 16.6 µM (active)
- fold change ([15]; stronger effect = lower value, cell number ratio, induced over uninduced): 1.01 (inactive)
- fold change ([15]; measured here: relative caspase fold change +Dox/-Dox): 0.968
- cell count ([15]; measured here: total cells with miR-34 induction, stronger effect = lower value): 1040
- cell count ([15]; measured here: total cells without miR-34 induction): 1030
- z-score [16]: -0.745 (inactive)

SMILES: CC(=O)OCC(=O)[C@@]1(O)[C@H](C)CC2C3CCC4=CC(=O)C=C[C@]4(C)[C@@]3(F)[C@@H](O)C[C@@]21C (some centres not stated)
- inhibition [3]: 52.6%
- score [4]: 0.99
- parasite load remaining [17]: 140% (inactive)
- viability [17]: 73.1%
- red/green cell ratio (normalised) [1]: 1.26 (inactive)
- normalised cell number [1, 18]: 1.37
- normalised cell number [1, 19]: 1.74

SMILES: CC1(C)C2CC[C@]3(C)C(C(=O)C=C4[C@H]5C[C@@](C)(C(=O)O)CC[C@]5(C)CC[C@]43C)[C@@]2(C)CC[C@@H]1O (some centres not stated)
- inhibition [3]: -22.8%
- score [4]: 2.14
- red/green cell ratio (normalised) [1]: 1.07 (inactive)
- normalised cell number [1, 18]: 1.03
- normalised cell number [1, 19]: 1.11

SMILES: COC(=O)C(N)CS (configuration not stated)
- inhibition [3]: -5.77%
- score [4]: 1.37
- parasite load remaining [17]: 102% (inactive)
- viability [17]: 69.9%
- red/green cell ratio (normalised) [1]: 0.97 (inactive)
- normalised cell number [1, 18]: 1.14
- normalised cell number [1, 19]: 1.11

SMILES: NC[C@H]1O[C@H](O[C@H]2C(O[C@@H]3O[C@H](CO)[C@@H](O)[C@H]3O)[C@@H](O)[C@H](N)C[C@@H]2N)[C@H](N)[C@@H](O)[C@@H]1O (some centres not stated)
- inhibition [3]: -18.6%
- score [4]: 1.41
- parasite load remaining [17]: 166% (inactive)
- viability [17]: 89%
- red/green cell ratio (normalised) [1]: 0.87 (inactive)
- normalised cell number [1, 18]: 1.26
- normalised cell number [1, 19]: 1.1

SMILES: C=C(C)[C@H]1CC=C(C(=O)O)CC1
- inhibition [3]: 10.7%
- score [4]: 0.26
- parasite load remaining [17]: 101% (inactive)
- viability [17]: 69.4%
- red/green cell ratio (normalised) [1]: 0.84 (inactive)
- normalised cell number [1, 18]: 1.08
- normalised cell number [1, 19]: 0.92
- luciferase signal [2]: 24 AU (inactive)

SMILES: NC(COCc1ccccc1)C(=O)O (configuration not stated)
- inhibition [3]: 2.09%
- score [4]: 1.43
- red/green cell ratio (normalised) [1]: 0.87 (inactive)
- normalised cell number [1, 18]: 1.19
- normalised cell number [1, 19]: 1.04

SMILES: CN[C@@H]1[C@@H](O)[C@@H](O[C@@H]2[C@@H](O)[C@H](O[C@H]3O[C@H]([C@@H](C)NC)CC[C@H]3N)[C@@H](N)C[C@H]2N)OC[C@]1(C)O
- red/green cell ratio (normalised) [1]: 0.92 (inactive)
- normalised cell number [1, 18]: 1.22
- normalised cell number [1, 19]: 1.13
- z-score [16]: 0 (inactive)

SMILES: CC(=O)O[C@@H]1CC2C(C)(C)C(=O)C=C[C@]2(C)C2CC[C@@]3(C)[C@H](c4ccoc4)OC(=O)[C@H]4O[C@]43[C@@]21C (some centres not stated)
- inhibition [3]: -6.23%
- score [4]: 0.97
- parasite load remaining [17]: 2.66% (inactive)
- viability [17]: 98.4%
- red/green cell ratio (normalised) [1]: 1.12 (inactive)
- normalised cell number [1, 18]: 0.89
- normalised cell number [1, 19]: 0.99

SMILES: CC(=O)N[C@@H]1[C@@H](C(O)[C@H](O)CO)O[C@](O)(C(=O)O)C[C@@H]1O (some centres not stated)
- inhibition [3]: 7.5%
- score [4]: 1.07
- red/green cell ratio (normalised) [1]: 0.94 (inactive)
- normalised cell number [1, 18]: 1.19
- normalised cell number [1, 19]: 1.12

SMILES: CC(=O)[C@@]1(O)CCC2C3C=C(Cl)C4=CC(=O)[C@@H]5CC5[C@]4(C)C3CC[C@@]21C (some centres not stated)
- inhibition [3]: 39.2%
- score [4]: 0.81
- parasite load remaining [17]: 143% (inactive)
- viability [17]: 89.2%
- red/green cell ratio (normalised) [1]: 0.82 (inactive)
- normalised cell number [1, 18]: 1.07
- normalised cell number [1, 19]: 0.88

SMILES: CC1CCC2(OC1)OC1CC3C4CC[C@H]5C[C@@H](O)CC[C@]5(C)C4CC(=O)[C@]3(C)C1C2C (some centres not stated)
- inhibition [3]: 11.6%
- score [4]: 1.42
- parasite load remaining [17]: 106% (inactive)
- viability [17]: 69.7%
- red/green cell ratio (normalised) [1]: 1.26 (inactive)
- normalised cell number [1, 18]: 1.02
- normalised cell number [1, 19]: 1.27

SMILES: C/C=C(/C)C(=O)O[C@@H]1[C@H](OC(C)=O)[C@@]2(CO)C(CC1(C)C)C1=CCC3[C@@]4(C)CC[C@H](O[C@@H]5O[C@H](C(=O)O)[C@@H](O[C@@H]6O[C@H](CO)[C@@H](O)[C@H](O)[C@H]6O)[C@H](O)[C@H]5O[C@@H]5O[C@H](CO)[C@@H](O)[C@H](O)[C@H]5O)[C@](C)(CO)C4CC[C@@]3(C)[C@]1(C)C[C@H]2O (some centres not stated)
- parasite load remaining [17]: 66% (inactive)
- viability [17]: 87.2%
- red/green cell ratio (normalised) [1]: 0.77 (inactive)
- normalised cell number [1, 18]: 1.1
- normalised cell number [1, 19]: 0.85

SMILES: CC(=O)Oc1ccc2c(c1)CCC1C2CC[C@]2(C)C(=O)CCC12 (some centres not stated)
- parasite load remaining [17]: 88.9% (inactive)
- viability [17]: 66.4%
- red/green cell ratio (normalised) [1]: 0.81 (inactive)
- normalised cell number [1, 18]: 1.27
- normalised cell number [1, 19]: 1.03
